PubChem BioAssay (Tox21)
“And” between values parts separate entries of the source, which are not always exact repeats. Equal values may be shown once. A structure can be active in one record and inactive in another. The source made the active and inactive calls. Calls come from the whole dose curve.

biological target: Androgen receptor (Homo sapiens) (UniProt P10275); test: qHTS assay to identify small molecule agonists of the androgen receptor (AR) signaling pathway in the presence of an antagonist (AID 1259381); settings: MDA-kb2 MMTV-luciferase, AR agonist + nilutamide, 16 h; series mostly up to 42.5 µM; activation: at the top concentration; note: nearly all actives have a fitted effect of over 15% in size
From the text: National Center for Advancing Translational Sciences [NCATS] NIH Chemical Genomics Center [NCGC] U.S. Environmental Protection Agency [EPA] National Institutes of Environmental Health Sciences [NIEHS] National Toxicology Program [NTP] Assay overview: Androgen receptor (AR) is an important member of nuclear receptor family. Its signaling plays a critical role in AR-dependent prostate cancer and other androgen related diseases. Considerable attention has been given in the past decades to develop methods to study and screen for the environmental chemicals that have the potential to interfere with metabolic homeostasis, reproduction, developmental and behavioral functions. Therefore AR binding assay for screening against androgen agonists and antagonists can be used to identify potential endocrine disruptors. MDA-kb2 cells (from ATCC, deposited by Wilson et al.) are human breast carcinoma cells that were stably transfected with a luciferase reporter gene under control of the MMTV promoter that contains response elements for both androgen receptor (AR) and glucocorticoid receptor (GR). This particular screening for measuring luciferase reporter gene activity using MDA-kb2 cells against Tox21 10K library compounds is a confirmation study on agonist mode screening in the presence of AR-antagonist compound (Nilutamide) at 3.0uM final concentration.
Assay Protocol Summary: MDA-kb2 cells (cells cultured without CO2) were dispensed at 3,000 cells/well in 4uL of culture medium into white wall/solid-bottom 1536-well plates (Corning Life Sciences, Corning, NY) using a Multidrop Combi (Thermo Fisher Scientific Inc., Waltham, MA) dispenser. The assay plates were incubated at 37C and 0% CO2 for 5hr. One uL of 3.0uM (final concentration) Nilutamide or assay buffer was added using two separate tips of Flying Reagent Dispenser (FRD, Aurora Discovery, San Diego, CA). Then 23nL of compounds dissolved in DMSO at 15 concentrations and positive controls were transferred to the assay plates using a Pintool station (Wako, San Diego, CA). The assay plates were incubated at 37C and 0% CO2 for 16hr. For luciferase read, 4uL/well ONE-Glo reagent (Promega Corporation, Madison, WI) was added to each well of the assay plates using FRD. After 30min incubation at room temperature, the luminescence signal was measured using a ViewLux plate reader (PerkinElmer, Shelton, CT).
% is set by controls: 0 for no effect and ±100 for the full control effect; potency is the fitted concentration of half-maximal effect.

Androgen receptor (Homo sapiens), sequence (P10275 whole entry, looked up): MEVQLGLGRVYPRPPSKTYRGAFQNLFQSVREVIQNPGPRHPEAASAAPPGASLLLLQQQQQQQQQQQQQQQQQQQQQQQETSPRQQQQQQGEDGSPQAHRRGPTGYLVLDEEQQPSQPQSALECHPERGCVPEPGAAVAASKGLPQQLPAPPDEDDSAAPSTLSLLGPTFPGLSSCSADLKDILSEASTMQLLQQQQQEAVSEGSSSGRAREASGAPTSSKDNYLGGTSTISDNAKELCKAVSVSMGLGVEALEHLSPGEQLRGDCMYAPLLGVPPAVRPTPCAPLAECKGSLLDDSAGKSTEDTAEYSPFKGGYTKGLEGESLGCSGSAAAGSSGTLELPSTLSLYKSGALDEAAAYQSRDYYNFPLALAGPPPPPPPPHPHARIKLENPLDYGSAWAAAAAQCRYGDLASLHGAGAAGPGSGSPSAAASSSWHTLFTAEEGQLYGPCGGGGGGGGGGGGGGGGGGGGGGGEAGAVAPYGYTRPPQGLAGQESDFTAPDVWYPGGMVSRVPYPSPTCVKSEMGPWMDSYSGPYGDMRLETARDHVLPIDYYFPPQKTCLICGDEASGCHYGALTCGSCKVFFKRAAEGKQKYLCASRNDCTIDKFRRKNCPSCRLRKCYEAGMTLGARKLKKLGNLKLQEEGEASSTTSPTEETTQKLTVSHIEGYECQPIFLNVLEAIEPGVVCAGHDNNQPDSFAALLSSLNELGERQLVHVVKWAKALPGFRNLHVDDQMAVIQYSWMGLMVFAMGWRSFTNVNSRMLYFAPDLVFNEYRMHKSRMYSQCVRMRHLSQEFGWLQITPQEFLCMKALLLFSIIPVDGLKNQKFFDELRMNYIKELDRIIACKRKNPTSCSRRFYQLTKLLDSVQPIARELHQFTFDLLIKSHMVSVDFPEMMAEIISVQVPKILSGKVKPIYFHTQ

Compound	activation	Potency
ClC(Cl)(Br)Br	-0.0609% [at 92.4 µM] (inactive)	–
CC(C)(c1ccc(O)cc1)c1ccc(O)cc1	–	inactive and 27.8 µM (active)
NS(=O)(=O)c1ccc(C(=O)O)cc1	0.351% (inactive)	–
CS(=O)(=O)O	3.03% [at 92.4 µM] (inactive)	–
CCOc1ccc(C(=O)OCCN(CC)CC)cc1	0.196% (inactive)	–
CC(C)NC(=O)NC(C)C	0.404% [at 92.4 µM] (inactive)	–
O=C1CC2CC1C1CCCC21 (stereo not given)	–	27.3 µM (active)
NS(=O)(=O)c1cc(C(=O)NN2C[C@H]3[C@H]4CCC(C4)[C@H]3C2)ccc1Cl	-0.157% (inactive)	–
OC1CCCCC1c1ccccc1 (stereo not given)	0.607% [at 92.4 µM] (inactive)	–
CN1CC(=O)NC1=N	0.283% (inactive)	–
CC(=O)CC(C)C	-2.09% [at 92.4 µM] (inactive)	–
C=C(C)C(=O)OCCCCCCCC(C)C	5.96% [at 92.4 µM] (inactive)	–
O=C(O)COc1nn(Cc2ccccc2)c2ccccc12	–	33.5 µM (active)
CC(=O)OCC(CCn1cnc2cnc(N)nc21)COC(C)=O	-0.19% (inactive)	–
O=c1cc(-c2ccccc2)oc2ccccc12	–	inactive and 4.3 µM (active)
CCn1nc(C(=O)O)c(=O)c2cc3c(cc21)OCO3	1.16% (inactive)	–
CCc1cccc2c(CCO)c[nH]c12	1.41% (inactive)	–
CC1(C)C(O)C(C)(C)C1O (stereo not given)	1.03% [at 92.4 µM] (inactive)	–
Cc1cnc(NS(=O)(=O)c2ccc(N)cc2)nc1	-2.71% (inactive)	–
CCSC(=O)N(CC(C)C)CC(C)C	-2.27% [at 92.4 µM] (inactive)	–

Compound	activation	Potency
NC(=O)COCCN1CCN(C(c2ccccc2)c2ccc(Cl)cc2)CC1 (stereo not given)	0.0336% (inactive)	–
CN1N=C(C(N)=O)CCC1=O	0.135% (inactive)	–
COc1ccc2c(c1)c(CC(=O)OCC(=O)O)c(C)n2C(=O)c1ccc(Cl)cc1	-0.293% (inactive)	–
CC(C)(O)C(=O)c1ccccc1	1.74% [at 92.4 µM] (inactive)	–
CCCCNC(=O)NCCCC	-0.244% [at 92.4 µM] (inactive)	–
O=S(O)CO	2.48% [at 92.4 µM] (inactive)	–
CO[C@]12C[C@@H](COC(=O)c3cncc(Br)c3)CN(C)[C@@H]1Cc1cn(C)c3cccc2c13	0.0099% (inactive)	–
CC(NC(CCc1ccccc1)C(=O)O)C(=O)N1C(=O)N(C)CC1C(=O)O (stereo not given)	0.0419% (inactive)	–
CN1CCN(c2cc3c(cc2F)c(=O)c(C(=O)O)cn3-c2ccc(F)cc2)CC1	–	26.6 µM (active)
COC(=O)[C@@H](N)Cc1ccc(O)c(O)c1	0.11% (inactive)	–
NS(=O)(=O)c1cc2c(cc1Cl)NC(C1CC3C=CC1C3)NS2(=O)=O (stereo not given)	1.74% (inactive)	–
CCn1ccnc1CC1COc2ccccc2O1 (stereo not given)	0.848% (inactive)	–
CC(C)(CC(=O)O)C(=O)O	0.0761% [at 92.4 µM] (inactive)	–
C=C(C)CS(=O)(=O)O	-0.769% [at 92.4 µM] (inactive)	–
O=C(c1ccccc1)C1CCCCC1	5.57% [at 92.4 µM] (inactive)	–
FC1(F)C(F)(F)C(F)(F)C2(F)C(F)(F)C(F)(F)C(F)(F)C(F)(F)C2(F)C1(F)F (stereo not given)	-0.004% (inactive)	–
N=C(N)c1ccc2cc(OC(=O)c3ccc(N=C(N)N)cc3)ccc2c1	-6.13% (inactive)	–
CC(=O)Nc1ccc(S(N)(=O)=O)cc1	-0.274% [at 92.4 µM] (inactive)	–
CCCCOCCOCCOCc1cc2c(cc1CCC)OCO2	–	inactive
CCOC(=O)c1c(C)n(C)c2ccc(O)cc12	1.38% (inactive)	–
